In PubChem BioAssay one finds composite z-score and z-score data, which are given here for six compounds.

For assay [1], the system named is Plasmodium falciparum Sir2 (PF13_0152, Sir2A). Put plainly: Plasmodium falciparum Sir2A binding compounds – biochemical, small-molecule microarray, 635 nm fluorescence, primary screen (AID 1098).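 Further: score merges spot fluorescence intensity with its signal-to-noise ratio.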 The following applies: fluorescence 635 nm, higher = more signal.
Assay [2] can be described thus: probe aDKK1 binding to arrayed compounds – biochemical, biotinylated probe, 635/667 nm fluorescence, primary screen (AID 1099).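 Further: score merges 667nm spot fluorescence with signal to noise across triplicate slides.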 To be noted: small-molecule microarray, higher = more signal.
Assay [3] can be described thus: probe aCHRDL2 binding to arrayed compounds – biochemical, biotinylated probe, 635/667 nm fluorescence, primary screen (AID 1100). To be noted: small-molecule microarray, higher = more signal.
Assay [4] can be described thus: change in splice reporter luminescence, either direction, cell-based, HEK293, spliceosome inhibition project, primary screen (AID 1101).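 Further: HEK293 cells carrying a splicing-competent luciferase reporter gene; test concentration not given here.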 To be noted: HEK293 splicing luciferase reporter, 24 h, higher = more signal, called active from +8 up or from −8 down. For orientation: Reporter assays use an easily measured gene product as a stand-in for the process of interest.

In assay [5] the target is Fibroblast growth factor 10 (Homo sapiens) (UniProt O15520). Put plainly: compounds binding fibroblast growth factor 10 – biochemical, small-molecule microarray, 635 nm fluorescence, primary screen (AID 1102). To be noted: FGF10 binding, fluorescence 635 nm, higher = more signal.
Fibroblast growth factor 10 (Homo sapiens), sequence (O15520 whole entry, looked up): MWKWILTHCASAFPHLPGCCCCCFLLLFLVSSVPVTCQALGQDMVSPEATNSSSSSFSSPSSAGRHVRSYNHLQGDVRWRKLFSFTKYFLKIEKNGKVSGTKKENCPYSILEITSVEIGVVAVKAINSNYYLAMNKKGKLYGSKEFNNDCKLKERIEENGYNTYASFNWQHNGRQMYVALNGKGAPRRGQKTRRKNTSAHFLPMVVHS
Assay [6] concerns glycogen synthase kinase-3 (GSK3A per assay name; protocol says GSK3B). As to the kind of experiment: compounds binding glycogen synthase kinase-3 – biochemical, small-molecule microarray, 635 nm fluorescence, GSK3A, primary screen (AID 1103). Further: the record names both GSK3A and GSK3B. The following applies: fluorescence 635 nm, higher = more signal.
Assay [7] addresses Epidermal growth factor receptor (Homo sapiens) (UniProt P00533). Put plainly: compounds binding epidermal growth factor receptor – biochemical, small-molecule microarray, 635 nm fluorescence, primary screen (AID 1104).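 Further: score merges 667 nm emission intensity with spot signal to noise over triplicate slides.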 To be noted: EGFR binding, higher = more signal.
Assay [8] has as its target Follistatin-related protein 3 (Homo sapiens) (UniProt O95633). Put plainly: compounds binding follistatin-related protein 3 – biochemical, small-molecule microarray, 635 nm fluorescence, primary screen (AID 1105).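 Further: score merges emission near 667 nm and signal to noise per printed spot across three slides.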 The following applies: FSTL3 binding, higher = more signal.
The target in assay [9] is Dickkopf-related protein 1 (Homo sapiens) (UniProt O94907). As to the kind of experiment: small molecules binding DKK1 protein – biochemical, small-molecule microarray, 635 nm fluorescence scan, primary screen (AID 1106).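 Further: score merges emission near 667 nm with signal to noise over three replicate slides.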 To be noted: higher = more signal.
Dickkopf-related protein 1 (Homo sapiens), sequence (O94907 whole entry, looked up): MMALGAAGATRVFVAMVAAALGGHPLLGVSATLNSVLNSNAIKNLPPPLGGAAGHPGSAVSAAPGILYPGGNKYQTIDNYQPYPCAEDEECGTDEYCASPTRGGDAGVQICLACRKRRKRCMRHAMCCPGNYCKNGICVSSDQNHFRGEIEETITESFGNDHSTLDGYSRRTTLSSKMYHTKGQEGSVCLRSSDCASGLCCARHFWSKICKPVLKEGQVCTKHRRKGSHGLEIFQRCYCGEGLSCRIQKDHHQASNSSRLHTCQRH
Assay [10] has as its system Inhibin beta A chain (activin A). Put plainly: small molecules binding activin A – biochemical, small-molecule microarray, 635 nm fluorescence scan, primary screen (AID 1107).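 Further: mouse activin A protein probed at 4.33 µg/mL on printed slides; score merges bound-protein fluorescence near 667 nm with spot signal-to-noise.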 To be noted: INHBA, higher = more signal.
The subject of assay [11] is Human papillomavirus type 1a protein E7 (residues 44-93). As to the kind of experiment: small molecules binding HPV E7 44-93 – biochemical, small-molecule microarray, residues 44-93, 635 nm fluorescence, primary screen (AID 1108).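 Further: E7 fragment applied at 1 µg/mL in TBST for 1 h at 4 C; score combines spot fluorescence with its signal to noise ratio.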 To be noted: fluorescence 635 nm, higher = more signal.
Assay [12] in a line: hepatitis C replication reporter changes, two-sided – Huh7 cells, luciferase reporter, HCV replication inhibitor project, primary screen (AID 1109).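 Further: huh7 hepatoma cells harbouring a luciferase neomycin HCV replicon reporter; luciferase luminescence as measure of HCV replicon replication; test concentration not given here.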 The following applies: Huh7 HCV replicon luciferase reporter, 48 h; higher = more signal.
In assay [13] the target is Left-right determination factor 2 (Homo sapiens) (UniProt O00292). Put plainly: small molecules binding LEFTY2 protein – biochemical, small-molecule microarray, 635 nm fluorescence scan, primary screen (AID 1110). The following applies: higher = more signal.
Left-right determination factor 2 (Homo sapiens), sequence (O00292 whole entry, looked up): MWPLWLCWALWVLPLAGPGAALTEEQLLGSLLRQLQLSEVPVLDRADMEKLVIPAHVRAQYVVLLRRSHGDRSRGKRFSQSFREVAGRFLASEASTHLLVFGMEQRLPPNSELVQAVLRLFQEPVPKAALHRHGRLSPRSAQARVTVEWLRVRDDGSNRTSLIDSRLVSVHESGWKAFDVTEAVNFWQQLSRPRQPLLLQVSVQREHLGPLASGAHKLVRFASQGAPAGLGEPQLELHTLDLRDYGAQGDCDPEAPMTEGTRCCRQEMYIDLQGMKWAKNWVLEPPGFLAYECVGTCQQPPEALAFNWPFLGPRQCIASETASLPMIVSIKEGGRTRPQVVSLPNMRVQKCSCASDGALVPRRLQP
Assay [14] addresses Calmodulin-1 (Homo sapiens) (UniProt P0DP23). Put plainly: small molecules binding calmodulin-1 with EGTA – biochemical, small-molecule microarray, Cy5-labelled CALM1, profiling panel (AID 1111).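 Further: labelled calmodulin applied in Tris saline Tween buffer holding calcium plus EGTA and DTT.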 The following applies: Cy5-CALM1 binding fluorescence, higher = more signal.
The target is the same in assay [15]. Put plainly: small molecules binding Ca-loaded calmodulin-1 – biochemical, small-molecule microarray, Cy5-labelled CALM1, plus calcium, artefact control for SMM control-protein annotation, profiling panel (AID 1112).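 Further: score merges spot fluorescence with signal to noise from triplicate slides.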 The following applies: Cy5-CALM1 binding fluorescence, higher = more signal.
A short description of assay [16]: probe aWnt5a binding to arrayed compounds – biochemical, biotinylated probe, 635/667 nm fluorescence, primary screen (AID 1113).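 Further: score merges 667 nm fluorescence intensity with signal-to-noise per printed feature.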 To be noted: small-molecule microarray, higher = more signal.
Assay [17] can be described thus: probe aShh binding to arrayed compounds – biochemical, biotinylated probe, 635/667 nm fluorescence, primary screen (AID 1114).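 Further: probe is biotin-labelled aShh protein from a stem cell growth factor screen; measures binding of labelled protein to compounds printed on the slide; score merges feature fluorescence at 667 nm with signal-to-noise.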 The following applies: small-molecule microarray, higher = more signal.
The nature of assay [18]: probe aNog binding to arrayed compounds – biochemical, biotinylated probe, 635/667 nm fluorescence, primary screen (AID 1115).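 Further: probe is biotinylated aNog protein used at 0.15 µg/mL for 1 h at 4 C; z-score combines 667 nm fluorescence of each spot with its signal to noise.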 The following applies: small-molecule microarray, higher = more signal.
Assay [19] concerns the target Torsin-1A-interacting protein 1 (Homo sapiens) (UniProt Q5JTV8). As to the kind of experiment: compound microarray binding of lysate hLAP1 – cell lysate, small-molecule microarray, COS7 lysate, 635/667 nm fluorescence, primary screen (AID 1116). To be noted: 635 nm fluorescence, higher = more signal.
For assay [20], the target named is Alpha-bungarotoxin (Bungarus multicinctus) (UniProt P60615). As to the kind of experiment: compounds binding labelled alpha-BTX control protein – biochemical, small-molecule microarray, Alexa647 label, 635/667 nm fluorescence, artefact control for SMM control protein annotation, profiling panel (AID 1117). The following applies: alpha-BTX-A647 binding fluorescence, higher = more signal.
Alpha-bungarotoxin (Bungarus multicinctus), sequence (P60615 whole entry, looked up): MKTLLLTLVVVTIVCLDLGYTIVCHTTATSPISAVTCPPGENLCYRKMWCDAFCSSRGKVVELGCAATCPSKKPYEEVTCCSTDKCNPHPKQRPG

Calls of active or inactive are those of the source.

Follistatin-related protein 3 (Homo sapiens), sequence (O95633 whole entry, looked up): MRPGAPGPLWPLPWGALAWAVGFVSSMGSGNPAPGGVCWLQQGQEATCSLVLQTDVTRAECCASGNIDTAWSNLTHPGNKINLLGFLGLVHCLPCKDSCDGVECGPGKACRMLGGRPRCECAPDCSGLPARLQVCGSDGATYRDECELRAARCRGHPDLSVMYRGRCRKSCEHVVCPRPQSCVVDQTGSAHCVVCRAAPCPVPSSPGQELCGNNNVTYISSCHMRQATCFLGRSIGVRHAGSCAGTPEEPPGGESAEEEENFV
Epidermal growth factor receptor (Homo sapiens), sequence (P00533 whole entry, looked up): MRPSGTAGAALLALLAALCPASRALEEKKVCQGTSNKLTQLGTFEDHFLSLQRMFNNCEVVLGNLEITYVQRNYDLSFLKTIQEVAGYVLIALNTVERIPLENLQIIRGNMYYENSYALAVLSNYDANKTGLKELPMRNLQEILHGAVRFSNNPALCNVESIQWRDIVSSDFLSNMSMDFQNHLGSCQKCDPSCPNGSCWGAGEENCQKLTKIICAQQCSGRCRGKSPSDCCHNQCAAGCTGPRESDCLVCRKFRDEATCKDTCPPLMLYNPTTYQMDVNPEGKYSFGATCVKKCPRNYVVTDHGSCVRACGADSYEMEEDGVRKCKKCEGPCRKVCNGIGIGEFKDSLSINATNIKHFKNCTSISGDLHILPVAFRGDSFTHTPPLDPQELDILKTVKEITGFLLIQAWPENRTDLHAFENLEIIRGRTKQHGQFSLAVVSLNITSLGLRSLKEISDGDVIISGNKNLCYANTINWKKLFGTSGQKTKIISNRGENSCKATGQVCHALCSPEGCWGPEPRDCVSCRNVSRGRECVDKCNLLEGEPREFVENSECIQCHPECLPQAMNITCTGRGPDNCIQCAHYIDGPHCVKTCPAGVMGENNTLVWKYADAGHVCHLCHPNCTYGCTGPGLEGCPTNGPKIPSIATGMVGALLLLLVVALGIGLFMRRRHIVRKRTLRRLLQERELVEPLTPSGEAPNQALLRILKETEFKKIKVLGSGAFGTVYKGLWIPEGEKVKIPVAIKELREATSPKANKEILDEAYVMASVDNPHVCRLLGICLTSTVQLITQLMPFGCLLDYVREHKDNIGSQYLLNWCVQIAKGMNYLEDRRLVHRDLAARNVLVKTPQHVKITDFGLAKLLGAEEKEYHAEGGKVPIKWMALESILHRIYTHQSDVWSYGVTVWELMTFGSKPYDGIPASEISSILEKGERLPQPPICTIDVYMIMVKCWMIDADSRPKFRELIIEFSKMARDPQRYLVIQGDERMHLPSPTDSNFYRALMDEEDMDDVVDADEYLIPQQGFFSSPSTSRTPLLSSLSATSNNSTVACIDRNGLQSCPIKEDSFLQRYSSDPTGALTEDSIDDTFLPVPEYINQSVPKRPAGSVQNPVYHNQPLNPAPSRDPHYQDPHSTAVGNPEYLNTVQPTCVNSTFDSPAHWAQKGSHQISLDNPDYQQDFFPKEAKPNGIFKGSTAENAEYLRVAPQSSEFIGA
Torsin-1A-interacting protein 1 (Homo sapiens), sequence (Q5JTV8 whole entry, looked up): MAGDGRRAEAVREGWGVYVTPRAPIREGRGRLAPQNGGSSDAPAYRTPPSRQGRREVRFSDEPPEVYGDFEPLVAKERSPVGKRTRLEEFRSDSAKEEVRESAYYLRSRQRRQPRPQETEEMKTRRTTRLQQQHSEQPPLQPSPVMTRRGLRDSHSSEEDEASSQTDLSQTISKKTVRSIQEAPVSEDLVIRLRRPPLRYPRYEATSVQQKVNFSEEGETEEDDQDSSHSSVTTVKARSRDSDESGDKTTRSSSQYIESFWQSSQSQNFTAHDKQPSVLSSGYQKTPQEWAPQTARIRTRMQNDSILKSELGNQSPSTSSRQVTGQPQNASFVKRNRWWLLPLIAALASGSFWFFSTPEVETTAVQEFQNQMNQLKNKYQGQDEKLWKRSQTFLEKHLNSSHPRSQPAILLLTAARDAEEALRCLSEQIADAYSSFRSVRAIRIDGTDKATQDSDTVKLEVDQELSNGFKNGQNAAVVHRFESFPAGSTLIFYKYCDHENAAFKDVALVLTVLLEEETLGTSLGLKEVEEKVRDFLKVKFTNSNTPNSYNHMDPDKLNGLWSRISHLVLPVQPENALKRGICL

As for `Cc1cc(C)c(C(O)C2C=CC3C(=O)N(C)C(=O)C3N2N2CCCCC2)c(C)c1` (stereo not given), the composite z-score amounted to 1.38 in assay [1]; 0.261 in assay [2]; 1.2 in assay [3]; 1.07 in assay [5]; 1.31 in [6]; 0.641 in assay [7]. In addition, the composite z-score in assay [8] was 1.35; in assay [9], 0.384; in assay [10], 1.36; in assay [11], 1.37; in assay [13], 0.314; in [14] it was 1.75. For the same compound, the composite z-score in [15] came to 0.22; in assay [16] it was 0.0437; in assay [17], 0.308; in [18] it was 1.45; in [19], 0.959; in assay [20] it was 2.36. In addition, the z-score in assay [4] is 1.91 (inactive); in assay [12], 0.186.
Regarding `Cc1ccc(S[C@]2(C(=O)NCCN3CCOCC3)CC(=O)N(C3Cc4ccccc4C3)[C@@H]2c2ccc(CO)cc2I)cc1`, the composite z-score in assay [1] is 1.84; in [2], 0.696; in [3], 1.18; in assay [5] it was -0.303; in assay [6] it was -0.909; in assay [7] it was -1.65. Further, the composite z-score in assay [8] was -0.359; in assay [9], -0.408; in [10], 0.72; in assay [11] it was 0.0913; in assay [13], -1.71; in assay [14], -0.0071. Further, the composite z-score is -0.0474 in assay [15]; 0.0718 in assay [16]; -0.0553 in assay [17]; 0.79 in [18]; 0.0697 in assay [19]; 1.74 in assay [20]. Moreover, the z-score in assay [4] is -1.16 (inactive); in assay [12] it was -1.69.
With `COc1ccc([Si](C)(C)[C@H]2[C@H](CCO)O[C@@]3(C(=O)N(Cc4ccccc4)c4ccc(N5C(=O)c6cccc7cccc5c67)cc43)[C@@H]2C)cc1`, the composite z-score in assay [1] is 0.0883; in assay [2], 0.153; in [3], 0.633; in [5] it was -0.558; in assay [6] it was -0.636; in assay [7], -0.835. Also, the composite z-score in assay [8] was -0.574; in assay [9] it was -0.784; in assay [10], 0.629; in assay [11], -0.137; in assay [13] it was -0.681; in [14] it was 0.793. Besides, the composite z-score in [15] was 0.906; in assay [16], -0.124; in assay [17], -0.0769; in [18] it was 0.0936; in assay [19] it was 0.461; in [20] it was 0.524. For the same compound, the figures for the z-score in assay [4] and in assay [12] were -1.1 (inactive) and -4.5, respectively.
For `Cc1ccc(S(=O)(=O)N2[C@@H](c3ccccc3)C(C(=O)O)=CC[C@H]2c2ccccc2)cc1`, the composite z-score in [1] is 0.0714; in [2], 0.153; in assay [3] it was 0.431; in [5], 0.476; in assay [6], -0.0481; in assay [7] it was 0.197. The composite z-score in assay [8] is 0.169; in assay [9] it was -0.454; in assay [10], 0.512; in assay [11] it was 0.433; in assay [13], -0.363; in [14], 0.526. In addition, the composite z-score in assay [15] was 0.355; in assay [16], 0.0317; in [17] it was -0.0709; in [18], 0.109; in assay [19], -0.701; in assay [20], 0.317. In addition, the z-score is -0.258 (inactive) in assay [4] and 0.498 in [12].
As for `CCN1C(C)=C(C(=O)OC)[C@@H](c2ccccc2)N2C(=O)[C@@]3(C(=O)OC)O[C@@]12[C@@H]1C(=O)N(C)C(=O)[C@@H]13`, the composite z-score in [1] was 0.736; in assay [2], -0.0561; in assay [3] it was -0.45; in assay [5] it was 1.25; in [6], 0.622; in [7] it was 0.471. For the same compound, the composite z-score in assay [8] was 1.41; in assay [9], 1.1; in [10], 0.613; in [11], -0.592; in assay [13], 0.72; in assay [14], 0.439. Further, the composite z-score in assay [15] is -0.686; in assay [16], -0.0882; in [17] it was -0.283; in assay [18], 0.372; in assay [19], 0.426; in [20], 1.19. For the same compound, the z-score in assay [4] is -0.997 (inactive); in assay [12] it was -0.0304.
With `CCCNC(=O)[C@@H]1c2ccccc2C(=O)N(C2CCCCC2)[C@H]1c1ccc(CO)cc1`, the composite z-score was 0.941 in assay [1]; 0.331 in [2]; 0.533 in assay [3]; 0.965 in assay [5]; 1.3 in assay [6]; 0.432 in [7]. The composite z-score in assay [8] amounted to 0.958; in [9], 0.315; in assay [10], 0.397; in [11], 1.44; in assay [13], 0.454; in [14], 0.674. Further, the composite z-score in assay [15] was -0.616; in assay [16] it was -0.131; in assay [17], 0.131; in [18], -0.278; in assay [19], 0.65; in assay [20], 0.765. Besides, the figures for the z-score in assay [4] and in [12] were -0.618 (inactive) and -1.32, respectively.
